Measurements from PubChem BioAssay AID651804 (National Center for Advancing Translational Sciences (NCATS), 2012).
Hit rate of the full screen: of about 1,200 compounds, about 20 (2%) were called active. Not shown: some 23% with an inconclusive outcome. This excerpt belongs to a sample that is enriched for actives. Values without a mark were called inactive. Calls follow the shape of the dose curve; as a rule, active = well fitted inhibition curve with a large enough effect; inconclusive = small, poorly fitted or top-dose-only effect; inactive = no such curve, though single readings can be large or run the other way.

These compounds were tested against Transcriptional regulator ERG (Homo sapiens) (UniProt P11308) (assay: qHTS for Small Molecule Inhibitors of the ERG Ets/DNA interaction: HTRF assay against cherry picks). Conditions: His-ERG Ets domain with biotin-DNA; series mostly up to 154 µM; activity change, negative = inhibition: at the top concentration.
Sequence of Transcriptional regulator ERG (Homo sapiens) (P11308 whole entry, looked up, the tested form may be a part): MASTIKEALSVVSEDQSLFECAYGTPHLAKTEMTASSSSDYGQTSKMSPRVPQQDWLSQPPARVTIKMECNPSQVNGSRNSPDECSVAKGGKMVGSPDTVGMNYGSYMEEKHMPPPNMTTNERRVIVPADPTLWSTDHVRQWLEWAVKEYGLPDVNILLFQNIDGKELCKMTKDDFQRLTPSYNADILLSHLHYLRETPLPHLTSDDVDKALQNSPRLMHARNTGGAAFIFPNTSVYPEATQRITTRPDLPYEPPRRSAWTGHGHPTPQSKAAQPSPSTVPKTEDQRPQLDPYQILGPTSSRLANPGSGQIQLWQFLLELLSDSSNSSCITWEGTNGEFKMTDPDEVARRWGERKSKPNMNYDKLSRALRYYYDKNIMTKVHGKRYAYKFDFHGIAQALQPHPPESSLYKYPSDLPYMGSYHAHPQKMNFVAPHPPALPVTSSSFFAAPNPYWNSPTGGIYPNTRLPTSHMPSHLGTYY
Procedure, shortened: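 HTRF of His-tagged ERG Ets domain (200 nM solution) with biotin-DNA (200 nM solution) in 300mM KCl, 50mM Tris-HCl pH 7.5, 1mM EDTA, 1mM DTT; 10 min RT. Anti-His cryptate donor plus streptavidin acceptor added, 10 min, FRET read at 615/665 nm.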
Potency is read from the fitted curve at half-maximal effect.

Row | SMILES | activity change, negative = inhibition [%] | Potency
1 | CC(=O)N1CCN(c2nnc(-c3ccccc3)c3ccccc23)CC1 | 2.55 | 
2 | CC(=O)Nc1ccc2c(c1)NC(=O)CC2 | -12.5 | 
3 | Cc1ccc(NS(=O)(=O)c2ccc(NC(=O)c3ccccc3C(=O)O)cc2)cc1C | -25.4 | 
4 | OC(CN1CCCCC1)Cn1c2ccccc2c2cc(Br)ccc21 (configuration not stated) | -1.59 | 
5 | O=C(/C=C/c1ccc([N+](=O)[O-])cc1)NCc1ccco1 |  | 28.2 µM (active)
6 | N#Cc1c(NC(=O)CCCN2C(=O)c3ccccc3C2=O)oc(-c2ccccc2)c1-c1ccccc1 | -4.08 | 
7 | Cn1ccc(C(=O)OCC(=O)Nc2ccccc2)n1 | -10.8 | 
8 | COC(=O)C1=C(C)NC(C)=C(C(=O)OC)C1c1ccc(-c2cccc(Cl)c2Cl)o1 | 10.5 | 
9 | Cc1cc(S(=O)(=O)N2CCOCC2)ccc1OCC(=O)Nc1ccc(F)c(Cl)c1 | -25.9 | 
10 | Cc1cc(C)nc(N2CCN(c3nnnn3-c3ccccc3)CC2)n1 | 3.18 | 
11 | COc1ccc(N(CCC(=O)Nc2ccccc2F)S(=O)(=O)c2ccc(C)cc2C)cc1 | 1.43 | 
12 | O=C1c2ccc3c4c(ccc(c24)C(=O)N1CCCCO)C(=O)N(CCCCO)C3=O |  | 20 µM (active)
13 | Cc1ccc(-c2noc(C3CCCN(C(=O)c4cccc([N+](=O)[O-])c4)C3)n2)o1 (configuration not stated) | -24.6 | 
14 | O=C(OCC(=O)c1c[nH]c2ccccc12)c1ccc([N+](=O)[O-])s1 |  | 35.5 µM (active)
15 | CC1(c2ccccc2Cl)NC(=O)N(CC(=O)Nc2ccccc2OC(F)F)C1=O (configuration not stated) | -6.9 | 
16 | CCCn1c(=O)c(C(=O)NNS(=O)(=O)c2ccc(C)cc2)c(O)c2ccccc21 | -38.8 | 
17 | CC(=O)NNc1cc(N2CCOCC2)nc(N2CCOCC2)n1 | 0.53 | 
18 | CC(Oc1ccc(F)cc1)C(=O)Nc1ccc(S(=O)(=O)NC2=NCCCCC2)cc1 (configuration not stated) | -5.41 | 
19 | CCOc1ccccc1N1CCN(C(=O)c2cc(S(=O)(=O)N(C)C)ccc2N2CCCC2)CC1 | -17.2 | 
20 | O=C(CCN=C1NS(=O)(=O)c2ccccc21)OCc1ccccc1 | -3.29 | 
21 | CCc1ccc(Nc2ncnc3nc[nH]c23)cc1 | -29.9 | 
22 | CC(=O)c1cccc(NC(=O)C(C)OC(=O)CCc2nc3ccccc3c(=O)[nH]2)c1 (configuration not stated) | -21.7 | 
23 | Cc1nn(C2CCS(=O)(=O)C2)c(Cl)c1/C=C/C(=O)OCC(=O)c1c[nH]c2ccccc12 (configuration not stated) | -21.3 | 
24 | CCC1COC(c2cccn2Cc2ccc(Cl)cc2)=N1 (configuration not stated) | 7.96 | 

Row | SMILES | activity change, negative = inhibition [%] | Potency
25 | Cc1ccnn1-c1ccc(C(=O)OCC(=O)Nc2ccc(F)cc2)cc1 | -27.1 | 
26 | CC(=O)Nc1sc2c(c1-c1nc3ccccc3s1)CCN(C(C)C)C2 |  | 3.55 µM (active)
27 | CCCCn1c(N)c(N(CC)C(=O)c2ccc(C#N)cc2)c(=O)[nH]c1=O | -8.75 | 
28 | C[C@H](NC(=O)[C@@H]1Cc2ccccc2CN1C(=O)OC(C)(C)C)C(=O)NC1CCCCC1 | -5.84 | 
29 | CC(=O)Nc1ccc(S(=O)(=O)N2CCCC(C(=O)N3CCN(c4ccccc4)CC3)C2)cc1 (configuration not stated) | -22.1 | 
30 | CSc1ccccc1NC(=O)CN(C)C(=O)/C=C/c1ccccc1 | -23.6 | 
31 | O=C1CC(Cc2ccccc2)C(=O)N1c1ccc(Cl)cn1 (configuration not stated) | -9.76 | 
32 | COc1cc(SC)ccc1C(=O)NC(C)C | -29 | 
33 | CCCN1C[C@H](CSC)C[C@@H]2c3cccc4[nH]cc(c34)C[C@H]21 |  | 14.1 µM (active)
34 | CN(C)CCCNc1c2ccccc2nc2ccccc12 | -88.9 | 
35 | O=C(CCc1c[nH]c2ccccc12)NCc1ccco1 | -5.25 | 
36 | Cc1ccccc1C(=O)N/N=C1/SCC(=O)N1Cc1ccccc1 | 1.11 | 
37 | O=C(CSC1=NCCS1)NC(NC(=O)CSC1=NCCS1)c1ccccc1 | -23 | 
38 | CCNc1nc(OCC)nc(N2CCC(Cc3ccccc3)CC2)n1 | 4.46 | 
39 | C=CCC[C@H](Cc1ccc(F)cc1)C(=O)OC[C@@H](Cc1c[nH]c2ccccc12)NC(=O)[C@H](CC=C)CC(=O)N(CCO)Cc1ccccc1 | -14.7 | 
40 | O=S(=O)(NCCNS(=O)(=O)c1ccc(F)cc1)c1ccc(F)cc1 | -20.7 | 
41 | CC(=O)Nc1cccc(NC(=O)c2ccccc2OCc2c(C)noc2C)c1 | -3.18 | 
42 | CCOc1cc(CNc2cccc3[nH]c(C)nc23)ccc1OC | -20.8 | 
43 | CCN(C(=O)CSc1nc2cc(C(=O)O)ccc2c(=O)n1Cc1ccccc1)c1ccccc1 | -26.9 | 
44 | Cc1nonc1C1CCCN1C(=O)c1cc(COc2ccc(F)cc2Cl)on1 (configuration not stated) | -30.1 | 
45 | COc1ccc(OC)c(NC(=O)Cn2cnc3sc(C)c(S(=O)(=O)N4CCN(c5ccccc5OC)CC4)c3c2=O)c1 | -7.8 | 
46 | Cc1cccc(NC(=O)c2ccccc2NC(=O)c2ccco2)c1 | -1.8 | 
47 | Cc1nn(-c2ccc(Cl)cc2)c2[nH]c(CCl)cc(=O)c12 | -6.79 | 
